Most compounds without a hit are left out; they make up all but 11% or so of the library.
HP1b binding inh: HTS for Inhibitors of HP1-beta Chromodomain Interactions with Methylated Histone Tails; AlphaScreen HP1-beta / biotin-H3K9me3 peptide binding; Chromobox protein homolog 1 (Homo sapiens), P83916; Potency, µM (doses to about 114 µM), most hits filed as inhibitors; actives 0.56% (n = 390,000); further: nearly all actives have a fitted effect of over 70% in size
Target sequence (P83916 whole entry, looked up): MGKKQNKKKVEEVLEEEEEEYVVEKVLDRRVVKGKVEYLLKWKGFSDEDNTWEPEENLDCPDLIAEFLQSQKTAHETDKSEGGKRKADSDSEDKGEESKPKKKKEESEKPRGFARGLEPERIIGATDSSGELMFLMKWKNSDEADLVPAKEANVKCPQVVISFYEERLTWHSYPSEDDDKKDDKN
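AlphaScreen: HP1-beta (50 nM) preformed 30 min with biotin-H3(1-18)K9me3 peptide (50 nM) in PBS pH 7.4, 0.01% Tween-20. Compound added for 30 min at RT, then streptavidin donor/nickel chelate acceptor beads (10 ug/mL) for 30 min.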
JMJD2A Tudor inh: qHTS Assay for Inhibitors of JMJD2A-Tudor Domain; Lysine-specific demethylase 4A (Homo sapiens), O75164; AlphaScreen JMJD2A-Tudor / H3K4me3 peptide binding; actives 4.4% (n = 390,000); Potency, µM (top dose mostly 114 µM), hits mostly inhibitors; AID 504339, 2011; further: nearly all actives have a fitted effect of over 50% in size
G9a inh: qHTS Assay for Inhibitors of Histone Lysine Methyltransferase G9a; AID 504332, 2011; Histone-lysine N-methyltransferase EHMT2 (Homo sapiens), Q96KQ7; actives 8.8% (n = 350,000); G9a H3K9 monomethylation, AlphaScreen, 2 h; Potency, µM (titrated, usually from 102 µM), most hits filed as inhibitors; further: nearly all actives have a fitted effect of over 75% in size
Target sequence (Q96KQ7 913-1193 limits assumed): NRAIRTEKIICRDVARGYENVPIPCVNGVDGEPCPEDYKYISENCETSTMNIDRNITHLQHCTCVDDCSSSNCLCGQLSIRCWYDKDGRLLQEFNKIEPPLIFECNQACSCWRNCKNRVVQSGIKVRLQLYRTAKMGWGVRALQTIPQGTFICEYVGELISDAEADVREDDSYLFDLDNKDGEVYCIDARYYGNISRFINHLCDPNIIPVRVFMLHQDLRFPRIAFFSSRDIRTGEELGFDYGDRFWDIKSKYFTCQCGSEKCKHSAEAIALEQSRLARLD
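Readings reflect AlphaScreen signal from monomethyl-H3K9 antibody detection. HMT at 20 nM; substrate b-H3K9 500 nM; cofactor SAM 20 uM; 2 h RT reaction; compounds tested as titrations in qHTS with 15 min preincubation.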
L3MBTL1 inh: qHTS Assay for the Inhibitors of L3MBTL1 | AID 485360, 2010 | Potency, µM (top dose mostly 57.1 µM), actives largely listed as inhibitors | actives 0.66% (n = 230,000) | AlphaScreen L3MBTL1–H3K9me1 peptide binding; further: nearly all actives have a fitted effect of over 60% in size
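AlphaScreen proximity signal between nickel-chelate acceptor and streptavidin donor beads (final 10 ug/mL) reports binding of 50 nM L3MBTL1 to 75 nM biotin-H3 K9me1 peptide; complex incubated with compounds 30 min at room temperature; cefsulodin titration as control.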
BAZ2B inh: qHTS Assay for Inhibitors of BAZ2B. Bromodomain adjacent to zinc finger domain protein 2B (Homo sapiens), Q9UIF8. AlphaScreen BAZ2B-H3K14Ac peptide displacement. Potency, µM (titrated, usually from 114 µM), most hits filed as inhibitors. actives 4.4% (n = 360,000); further: nearly all actives have a fitted effect of over 60% in size
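BAZ2B (50 nM) with biotin-H3(5-23)K14Ac peptide (50 nM) in PBS pH 7.4, 0.01% Tween-20, preformed 30 min, then compound 30 min at room temperature; top concentration 110uM. AlphaScreen streptavidin donor/nickel chelate acceptor beads (10 ug/mL final), 20 min dark, signal read.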
Of the large screens only hits and unclear results are named; the others gave an inactive call. The call rests on the fitted dose curve; in most records, active means well fitted inhibition curve with a large enough effect; inconclusive means small, poorly fitted or top-dose-only effect; inactive means no such curve, though single readings can be large or run the other way.

CCN(CC)CCn1c(NCc2ccc3c(c2)OCO3)nc2ccccc21	G9a inh inconclusive
CCCCC(c1nnnn1CCOC)N1CCN(C(=O)c2ccco2)CC1 (centres undefined)	G9a inh inconclusive, BAZ2B inh 50µM (no result: L3MBTL1 inh)
Cc1ccc2nc(NC(=O)CSc3nccn3Cc3ccc(Cl)cc3)sc2c1	none (no result: L3MBTL1 inh)
COc1cc2c(C(=O)N(C)c3cccc(C(F)(F)F)c3)cn(CC(C)C)c(=O)c2cc1OC	none (no result: L3MBTL1 inh)
Fc1ccc(CSc2nncn2NCc2ccccc2)cc1	none
COc1ccc(CCC(=O)NCc2ccc3c(c2)CCN3C(=O)c2ccc(Cl)cc2)cc1	none (no result: L3MBTL1 inh)
Cc1[nH]c2c(Cl)cccc2c1CCNC(=O)C1CCCCC1C(=O)OCC(F)(F)F (centres undefined)	G9a inh 71µM
CCOC(=O)C1CCCN(C(=O)c2cc(S(=O)(=O)N(C)C)ccc2N2CCCC2)C1 (centres undefined)	none
Cc1ccc(N2C(=O)C(Cl)=C(Nc3c(C)n(C)n(-c4ccccc4)c3=O)C2=O)cc1	G9a inh 5µM
CCC(c1nnnn1Cc1ccccc1)N1CCN(C(=O)c2ccco2)CC1 (centres undefined)	G9a inh 79µM
Cc1ccc(-c2nnc3ccccc3c2C(=O)Nc2cccc(C(F)(F)F)c2)cc1	none (no result: L3MBTL1 inh)
COc1cc(C2c3sc(=O)[nH]c3SC3C4CCC(C4)C23)ccc1O (centres undefined)	HP1b binding inh inconclusive, JMJD2A Tudor inh inconclusive, G9a inh 13µM, BAZ2B inh inconclusive
COc1ccc(CNC(=O)c2ccc3c(c2)nc2n3CCC(C)C2)c(OC)c1 (centres undefined)	none (no result: L3MBTL1 inh)
CCn1c(CSc2nc3ccccc3s2)nnc1SCC(N)=O	none
COc1ccc2c(c1)C(=NN)c1cc(OC)ccc1-2	JMJD2A Tudor inh 56µM, G9a inh inconclusive, BAZ2B inh 40µM
C=CCN1C(c2cccc(C(F)(F)F)c2)=CS/C1=C(/C#N)c1nnc(N2CCOCC2)n1-c1ccccc1	JMJD2A Tudor inh 50µM, G9a inh 79µM, BAZ2B inh 50µM
COc1ccccc1NC(C)=[N+](C)CCNS(=O)(=O)c1ccc(Cl)cc1	HP1b binding inh inconclusive, JMJD2A Tudor inh inconclusive, G9a inh inconclusive, BAZ2B inh 25µM (no result: L3MBTL1 inh)
CC(=O)c1c(C)c(C)c2n1CCn1c(C)ccc1-2	JMJD2A Tudor inh inconclusive, G9a inh 6.3µM, BAZ2B inh inconclusive (no result: L3MBTL1 inh)
Cc1nn(-c2ccccc2)c(C)c1C(=O)OCC(=O)Nc1ccc2c(c1)OCO2	JMJD2A Tudor inh inconclusive, G9a inh 79µM
Cc1ccc(C2=NN(C3=NN=C(N)Cc4ncnn43)C(O)(C(F)(F)F)C2)cc1 (centres undefined)	none
CCc1ccccc1NC(=O)CN(C)C(=O)CSc1nnc(Nc2cccc(C)c2C)s1	G9a inh 16µM
Cc1ccc(C(=O)NNC(=S)Nc2cccc3ccccc23)s1	G9a inh 35µM
COc1ccc(OC)c(NC(=O)C(C)n2c(=O)c(-c3ccccc3NC(C)=O)nc3ccccc32)c1 (centres undefined)	none (no result: L3MBTL1 inh)
CCOC(=O)c1c(C)n(C)c2cc(Br)c(O)c(O)c12	HP1b binding inh inconclusive, JMJD2A Tudor inh 10µM, G9a inh 0.35µM
CCOc1cc(/C=N/O)ccc1OCC(=O)Nc1cccc(C)c1	none
COc1cccc(OCCCCN2CCCCC2)c1	JMJD2A Tudor inh 8.9µM, G9a inh inconclusive, BAZ2B inh inconclusive
O=C(CN1C(=O)C2CC=CCC2C1=O)Nc1ccccc1N1CCCC1 (centres undefined)	G9a inh 50µM
Cn1nc(C(=O)N2CCN(c3ccccc3F)CC2)c2c1-c1ccccc1SC2	JMJD2A Tudor inh 20µM, G9a inh 14µM, BAZ2B inh 13µM (no result: L3MBTL1 inh)
CC(=O)c1ccc(NC(=O)c2ccc3nc(-c4ccco4)c(-c4ccco4)nc3c2)cc1	HP1b binding inh 8.9µM, JMJD2A Tudor inh 45µM, G9a inh 1.8µM, BAZ2B inh 11µM (no result: L3MBTL1 inh)
O=C(Nc1ccccc1)c1nnsc1S(=O)c1ccc(Cl)cc1 (centres undefined)	JMJD2A Tudor inh inconclusive, G9a inh inconclusive
CCOC(=O)C1CCN(Cc2c(O)c3ccccc3oc2=O)CC1	none

Compound activity as filed in PubChem.
